According to PubChem BioAssay (NCI):
Compounds without any hit were thinned out: in the full panel of roughly 79,000, 15% have a hit. The source made the active and inactive calls. No stated cut-off is given here; in the data, active means growth inhibition above about 70%; inactive means the rest.

What was measured:
[1] = NCI Yeast Anticancer Drug Screen. Data for the rad52 strain (AID 147);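 further: 0% = growth of vehicle-treated control cultures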; conditions: S. cerevisiae rad52 mutant growth inhibition, hits give high values
Method in brief: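 Inhibition of yeast growth, referenced to vehicle controls, was the measured output for a strain with defective DNA damage repair.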

[2] = NCI Yeast Anticancer Drug Screen. Data for the wt1 strain (AID 149);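 further: 0% = growth of vehicle-treated wt1 cultures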; conditions: S. cerevisiae wt1 strain (SPY 50644) growth inhibition, hits give high values
Method in brief: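 Growth inhibition read against vehicle controls after compound exposure of the wt1 yeast strain.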

[3] = NCI Yeast Anticancer Drug Screen. Data for the rad50EPP+ strain (AID 151);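 further: 0% = growth of vehicle-treated control cultures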; conditions: S. cerevisiae rad50 mutant strain, hits give high values
Method in brief: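 Genetically defined yeast (rad50EPP+, DNA damage repair alteration) is grown with compound, and inhibition of growth is expressed relative to vehicle-treated controls.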

[4] = NCI Yeast Anticancer Drug Screen. Data for the rad50 strain (AID 155);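 further: 0% = growth of vehicle-only cultures of the same strain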; conditions: S. cerevisiae rad50 strain growth inhibition, hits give high values
Method in brief: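 Readout: growth inhibition relative to vehicle-treated cultures. Compound exposure was carried out in a genetically defined yeast strain deficient in DNA damage repair.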

[5] = NCI Yeast Anticancer Drug Screen. Data for the mec2-1 strain (AID 157); conditions: S. cerevisiae mec2-1 strain, hits give high values
Method in brief: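 Each compound was tested on mec2-1 yeast, a strain altered in DNA damage repair or cell cycle control. Growth inhibition is reported relative to vehicle.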

[6] = NCI Yeast Anticancer Drug Screen. Data for the rad14 strain (AID 159);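 further: 0% = growth of vehicle-treated control cultures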; conditions: S. cerevisiae rad14 strain growth inhibition, hits give high values
Method in brief: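 Growth inhibition vs vehicle controls; genetically altered yeast strain (DNA damage repair defect) treated with test compounds.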

[7] = NCI Yeast Anticancer Drug Screen. Data for the sgs1 mgt1 strain (AID 161);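 further: 0% = growth of cultures given vehicle only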; conditions: S. cerevisiae sgs1 mgt1 strain, hits give high values
Method in brief: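 Genetically altered yeast, compound exposure, growth inhibition relative to vehicle.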

[8] = NCI Yeast Anticancer Drug Screen. Data for the CLN2oe strain (AID 163);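 further: 0% = growth of vehicle-only control cultures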; conditions: S. cerevisiae CLN2oe strain, hits give high values
Method in brief: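 First, the altered yeast strain was treated with each compound; second, its growth was measured; finally, inhibition was derived by comparison with vehicle controls.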

[9] = NCI Yeast Anticancer Drug Screen. Data for the cln2 rad14 strain (AID 165);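 further: 0% = growth equal to vehicle treated cultures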; conditions: S. cerevisiae cln2 rad14 strain, hits give high values
Method in brief: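 Test compounds were added to cln2 rad14 yeast cultures; inhibition of growth was then determined by comparison with vehicle treatment.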

[10] = NCI Yeast Anticancer Drug Screen. Data for the bub3 strain (AID 167); conditions: S. cerevisiae bub3 mutant strain, hits give high values
Method in brief: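 Readout: yeast growth inhibition, expressed relative to vehicle-only wells. The test organism is a mutant strain from a panel with lesions in DNA repair or checkpoint genes.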

[11] = NCI Yeast Anticancer Drug Screen. Data for the wt2 strain (AID 169);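 further: 0% = growth of vehicle-treated yeast cultures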; conditions: S. cerevisiae wt2 strain growth inhibition, hits give high values
Method in brief: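 The panel's yeast strains carry defined changes in DNA repair or cell cycle genes. Each strain is grown with compound, and growth loss is scored relative to vehicle.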

[12] = NCI Yeast Anticancer Drug Screen. Data for the mlh1 strain (AID 171);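 further: 0% = growth of vehicle-treated control cultures of the same strain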; conditions: S. cerevisiae mlh1 strain growth inhibition, hits give high values
Method in brief: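 Inhibition values reflect reduced yeast growth in the presence of compound, referenced to vehicle controls, using a strain chosen for its alteration in DNA repair or cell cycle control.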

[13] = NCI Yeast Anticancer Drug Screen. Data for the sgs1 strain (AID 173);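 further: 0% = growth of vehicle-only control cultures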; conditions: S. cerevisiae sgs1 mutant, hits give high values
Method in brief: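 Vehicle-treated cultures served as reference for growth inhibition of a yeast strain altered in DNA damage repair or cell cycle control after compound exposure.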

[14] = NCI Yeast Anticancer Drug Screen. Data for the mlh1 rad18 strain (AID 175); conditions: S. cerevisiae mlh1 rad18 strain growth inhibition, hits give high values
Method in brief: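 Inhibition values reflect reduced growth of mutant yeast versus vehicle-treated controls following compound exposure; the mutations affect DNA damage repair.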

[15] = NCI Yeast Anticancer Drug Screen. Data for the rad18 strain (AID 177); conditions: S. cerevisiae rad18 mutant growth inhibition, hits give high values
Method in brief: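 Steps: expose repair-mutant yeast to compound; measure growth; express as inhibition relative to vehicle control.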

[16] = at 5.0 µM (retest, dose inferred, filed as 0.5)
[17] = at 50.0 µM (retest, dose inferred, filed as 5.0)

Measured: growth inhibition

CCOc1ccccc1N=Cc1c2ccccc2cc2ccccc12
inactive: [1]; at 1.2 µM 10% | [1]; at 3.7 µM 28% | [2]; at 1.2 µM -2% | [2]; at 3.7 µM 26% | [3]; at 1.2 µM -4% | [3]; at 3.7 µM 24% | [3]; at 11.0 µM 63% | [4]; at 1.2 µM 1% | [4]; at 3.7 µM 39% | [4]; [16] 11% | [5]; at 1.2 µM -18% | [5]; at 3.7 µM 33% | [5]; [16] 7% | [6]; at 1.2 µM -23% | [7]; [16] -8% | [8]; at 1.2 µM 18% | [8]; at 3.7 µM 36% | [9]; [16] 44% | [9]; at 50.0 µM 58.6% | [10]; at 1.2 µM 4% | [10]; at 3.7 µM 34% | [10]; [16] 37% | [11]; at 1.2 µM -4% | [11]; at 3.7 µM 34% | [12]; at 1.2 µM 18% | [12]; at 3.7 µM 56% | [13]; at 1.2 µM -18% | [13]; at 3.7 µM 24% | [14]; [16] 38%
active: [1]; at 11.0 µM 98% | [1]; at 33.0 µM 99% | [1]; at 100.0 µM 99% | [2]; at 11.0 µM 95% | [2]; at 33.0 µM 97% | [2]; at 100.0 µM 95% | [3]; at 33.0 µM 90% | [3]; at 100.0 µM 89% | [4]; at 11.0 µM 97% | [4]; at 33.0 µM 98% | [4]; [17] 98% | [4]; at 50.0 µM 88.8% | [4]; at 100.0 µM 97% | [5]; at 11.0 µM 98% | [5]; at 33.0 µM 98% | [5]; [17] 99% | [5]; at 50.0 µM 90.8% | [5]; at 100.0 µM 98% | [6]; at 3.7 µM 74% | [6]; at 11.0 µM 98% | [6]; at 33.0 µM 98% | [6]; at 100.0 µM 98% | [7]; [17] 98% | [7]; at 50.0 µM 90.9% | [8]; at 11.0 µM 97% | [8]; at 33.0 µM 98% | [8]; at 100.0 µM 97% | [9]; [17] 98% | [10]; at 11.0 µM 96% | [10]; at 33.0 µM 98% | [10]; [17] 99% | [10]; at 50.0 µM 89.9% | [10]; at 100.0 µM 97% | [11]; at 11.0 µM 96% | [11]; at 33.0 µM 98% | [11]; at 100.0 µM 97% | [12]; at 11.0 µM 97% | [12]; at 33.0 µM 98% | [12]; at 100.0 µM 97% | [13]; at 11.0 µM 96% | [13]; at 33.0 µM 97% | [13]; at 100.0 µM 96% | [14]; [17] 98% | [14]; at 50.0 µM 86.5%

Cc1ccc(Cl)cc1NC(=O)OCCN(C)C(=O)Nc1cc(Cl)ccc1C
active: [4]; [17] 95% | [4]; at 50.0 µM 86% | [5]; [17] 93% | [9]; [17] 75% | [9]; at 50.0 µM 85.1% | [14]; [17] 98%
inactive: [1]; at 1.2 µM 7% | [1]; at 3.7 µM -12% | [1]; at 11.0 µM -36% | [1]; at 33.0 µM -21% | [1]; at 100.0 µM -1% | [2]; at 1.2 µM -30% | [2]; at 3.7 µM -35% | [2]; at 11.0 µM -38% | [2]; at 33.0 µM -30% | [2]; at 100.0 µM 34% | [3]; at 1.2 µM -26% | [3]; at 3.7 µM -20% | [3]; at 11.0 µM -14% | [3]; at 33.0 µM -6% | [3]; at 100.0 µM -11% | [4]; at 1.2 µM -26% | [4]; at 3.7 µM -34% | [4]; [16] 57% | [4]; at 11.0 µM -35% | [4]; at 33.0 µM -31% | [4]; at 100.0 µM 19% | [5]; at 1.2 µM -28% | [5]; at 3.7 µM -34% | [5]; [16] 57% | [5]; at 11.0 µM -36% | [5]; at 33.0 µM -31% | [5]; at 50.0 µM 61% | [5]; at 100.0 µM -21% | [6]; at 1.2 µM -26% | [6]; at 3.7 µM -25% | [6]; at 11.0 µM -31% | [6]; at 33.0 µM -39% | [6]; at 100.0 µM -15% | [7]; [16] -29% | [7]; [17] 32% | [7]; at 50.0 µM 37.6% | [8]; at 1.2 µM -48% | [8]; at 3.7 µM -28% | [8]; at 11.0 µM -48% | [8]; at 33.0 µM -33% | [8]; at 100.0 µM -26% | [9]; [16] 17% | [10]; at 1.2 µM -39% | [10]; at 3.7 µM -39% | [10]; [16] 13% | [10]; at 11.0 µM -42% | [10]; at 33.0 µM -36% | [10]; [17] 56% | [10]; at 50.0 µM 46.9% | [10]; at 100.0 µM 13% | [11]; at 1.2 µM -37% | [11]; at 3.7 µM -27% | [11]; at 11.0 µM -23% | [11]; at 33.0 µM -8% | [11]; at 100.0 µM 6% | [12]; at 1.2 µM -24% | [12]; at 3.7 µM -36% | [12]; at 11.0 µM -33% | [12]; at 33.0 µM -30% | [12]; at 100.0 µM 11% | [13]; at 1.2 µM -22% | [13]; at 3.7 µM -21% | [13]; at 11.0 µM -23% | [13]; at 33.0 µM -15% | [13]; at 100.0 µM 8% | [14]; [16] 45% | [14]; at 50.0 µM 62% | [15]; at 1.2 µM -27% | [15]; at 3.7 µM -35% | [15]; at 11.0 µM -33% | [15]; at 33.0 µM -37% | [15]; at 100.0 µM 15%
